According to PubChem BioAssay (NCI):
The panel holds about 79,000 compounds, 15% with a hit somewhere; the sample as a whole holds those more often. Active and inactive are the calls of the source. No stated cut-off is given here; in the data, active means growth inhibition above about 70%; inactive means the rest.

What was measured:
[1] = NCI Yeast Anticancer Drug Screen. Data for the rad52 strain (AID 147);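 further: 0% = growth of vehicle-treated control cultures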; settings: S. cerevisiae rad52 mutant growth inhibition, active compounds read high
In short: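 Here a repair-compromised yeast strain receives each compound; its growth is then quantified and normalised to vehicle-only controls.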

[2] = NCI Yeast Anticancer Drug Screen. Data for the wt1 strain (AID 149);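 further: 0% = growth of vehicle-treated wt1 cultures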; settings: S. cerevisiae wt1 strain (SPY 50644) growth inhibition, active compounds read high
In short: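 Measured: growth of wt1 yeast under compound versus vehicle treatment, reported as inhibition.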

[3] = NCI Yeast Anticancer Drug Screen. Data for the rad50EPP+ strain (AID 151);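 further: 0% = growth of vehicle-treated control cultures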; settings: S. cerevisiae rad50 mutant strain, active compounds read high
In short: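 Read-out is yeast growth inhibition relative to vehicle; cells used were the rad50EPP+ strain.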

[4] = NCI Yeast Anticancer Drug Screen. Data for the mgt1 strain (AID 153); settings: S. cerevisiae mgt1 mutant growth inhibition, active compounds read high
In short: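 Measured: inhibition of mgt1 yeast growth by compound, normalized to vehicle-treated cultures.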

[5] = NCI Yeast Anticancer Drug Screen. Data for the rad50 strain (AID 155);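 further: 0% = growth of vehicle-only cultures of the same strain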; settings: S. cerevisiae rad50 strain growth inhibition, active compounds read high
In short: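 Growth of the mutant yeast was measured after compound exposure and referenced to vehicle-treated cultures.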

[6] = NCI Yeast Anticancer Drug Screen. Data for the mec2-1 strain (AID 157); settings: S. cerevisiae mec2-1 strain, active compounds read high
In short: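 Using mec2-1 yeast: add compound, measure growth, express inhibition versus vehicle-treated cultures.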

[7] = NCI Yeast Anticancer Drug Screen. Data for the rad14 strain (AID 159);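 further: 0% = growth of vehicle-treated control cultures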; settings: S. cerevisiae rad14 strain growth inhibition, active compounds read high
In short: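 Here, inhibition of yeast growth was measured after compound exposure, using a strain with a genetic defect in DNA damage repair and vehicle-treated cultures as the reference.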

[8] = NCI Yeast Anticancer Drug Screen. Data for the sgs1 mgt1 strain (AID 161);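 further: 0% = growth of cultures given vehicle only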; settings: S. cerevisiae sgs1 mgt1 strain, active compounds read high
In short: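 Percent growth inhibition was derived by comparing compound-exposed mutant yeast with vehicle-exposed cultures. The strain carries alterations in DNA damage repair.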

[9] = NCI Yeast Anticancer Drug Screen. Data for the CLN2oe strain (AID 163);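 further: 0% = growth of vehicle-only control cultures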; settings: S. cerevisiae CLN2oe strain, active compounds read high
In short: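 Whole-cell yeast growth assay. A strain engineered for altered cell-cycle control received compound, and inhibition relative to vehicle-treated cultures was recorded.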

[10] = NCI Yeast Anticancer Drug Screen. Data for the cln2 rad14 strain (AID 165);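 further: 0% = growth equal to vehicle treated cultures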; settings: S. cerevisiae cln2 rad14 strain, active compounds read high
In short: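 Yeast strain cln2 rad14, bearing defects in cell cycle control and DNA repair, serves as the test system; values reflect growth inhibition compared with vehicle.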

[11] = NCI Yeast Anticancer Drug Screen. Data for the bub3 strain (AID 167); settings: S. cerevisiae bub3 mutant strain, active compounds read high
In short: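 Whole-cell yeast assay. The mutant strain was incubated with compounds, and growth inhibition was determined by comparison with vehicle-treated cells.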

[12] = NCI Yeast Anticancer Drug Screen. Data for the wt2 strain (AID 169);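 further: 0% = growth of vehicle-treated yeast cultures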; settings: S. cerevisiae wt2 strain growth inhibition, active compounds read high
In short: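 Treated yeast vs. vehicle-treated yeast: growth inhibition determined.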

[13] = NCI Yeast Anticancer Drug Screen. Data for the mlh1 strain (AID 171);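 further: 0% = growth of vehicle-treated control cultures of the same strain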; settings: S. cerevisiae mlh1 strain growth inhibition, active compounds read high
In short: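 A yeast strain with a defined genetic lesion serves as the test organism. Cultures receive compound or vehicle, and growth is measured.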

[14] = NCI Yeast Anticancer Drug Screen. Data for the sgs1 strain (AID 173);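 further: 0% = growth of vehicle-only control cultures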; settings: S. cerevisiae sgs1 mutant, active compounds read high
In short: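 A genetically defined yeast mutant is incubated with the test compound, and its growth is compared to that of the same strain given vehicle.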

[15] = NCI Yeast Anticancer Drug Screen. Data for the mlh1 rad18 strain (AID 175); settings: S. cerevisiae mlh1 rad18 strain growth inhibition, active compounds read high
In short: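 Steps: expose repair-defective yeast to compound; measure growth; express inhibition against vehicle-treated controls.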

[16] = NCI Yeast Anticancer Drug Screen. Data for the rad18 strain (AID 177); settings: S. cerevisiae rad18 mutant growth inhibition, active compounds read high
In short: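 Measured value is growth inhibition of a yeast strain bearing a DNA repair alteration, referenced to vehicle-treated cells.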

[17] = at 5.0 µM (retest, dose inferred, filed as 0.5)
[18] = at 50.0 µM (retest, dose inferred, filed as 5.0)

Measured: growth inhibition

O=C(CCSC1=NCCCN1)c1ccc(F)cc1
inactive: [1]; at 1.2 µM -38% | [1]; at 3.7 µM -55% | [1]; at 11.0 µM -53% | [1]; at 33.0 µM 58% | [2]; at 1.2 µM -43% | [2]; at 3.7 µM -61% | [2]; at 11.0 µM -101% | [2]; at 33.0 µM 15% | [3]; at 1.2 µM -75% | [3]; at 3.7 µM -100% | [3]; at 11.0 µM -54% | [3]; at 33.0 µM 37% | [4]; at 1.2 µM -59% | [4]; at 3.7 µM -59% | [4]; at 11.0 µM -52% | [4]; at 33.0 µM -3% | [5]; at 1.2 µM -21% | [5]; at 3.7 µM -40% | [5]; [17] 24% | [5]; at 11.0 µM -34% | [5]; at 33.0 µM -34% | [5]; [18] 69% | [5]; at 50.0 µM 4.9% | [6]; at 1.2 µM -15% | [6]; at 3.7 µM 3% | [6]; [17] 17% | [6]; at 11.0 µM -52% | [6]; at 33.0 µM 55% | [7]; at 1.2 µM -19% | [7]; at 3.7 µM -50% | [7]; at 11.0 µM -54% | [7]; at 33.0 µM 23% | [8]; [17] 6% | [9]; at 1.2 µM -6% | [9]; at 3.7 µM -7% | [9]; at 11.0 µM -24% | [9]; at 33.0 µM 14% | [10]; [17] -3% | [10]; [18] 13% | [10]; at 50.0 µM 25.6% | [11]; at 1.2 µM -22% | [11]; at 3.7 µM -17% | [11]; [17] 12% | [11]; at 11.0 µM -23% | [11]; at 33.0 µM -26% | [11]; at 100.0 µM 68% | [12]; at 1.2 µM -12% | [12]; at 3.7 µM -13% | [12]; at 11.0 µM -5% | [12]; at 33.0 µM 34% | [13]; at 1.2 µM -32% | [13]; at 3.7 µM -73% | [13]; at 11.0 µM -23% | [13]; at 33.0 µM -13% | [14]; at 1.2 µM -41% | [14]; at 3.7 µM -52% | [14]; at 11.0 µM -58% | [14]; at 33.0 µM -29% | [15]; [17] 24% | [15]; [18] 48% | [15]; at 50.0 µM 14.9% | [16]; at 1.2 µM -13% | [16]; at 3.7 µM -23% | [16]; at 11.0 µM -22% | [16]; at 33.0 µM 21%
active: [1]; at 100.0 µM 99% | [2]; at 100.0 µM 98% | [3]; at 100.0 µM 98% | [4]; at 100.0 µM 99% | [5]; at 100.0 µM 96% | [6]; [18] 75% | [6]; at 50.0 µM 94.3% | [6]; at 100.0 µM 100% | [7]; at 100.0 µM 99% | [8]; [18] 93% | [8]; at 50.0 µM 91% | [9]; at 100.0 µM 98% | [11]; [18] 79% | [11]; at 50.0 µM 91.2% | [12]; at 100.0 µM 99% | [13]; at 100.0 µM 98% | [14]; at 100.0 µM 99% | [16]; at 100.0 µM 96%

C=COC(=O)N[C@H]1CCc2cc(OC)c(OC)c(OC)c2-c2ccc(SC)c(=O)cc21
inactive: [1]; at 1.2 µM -2% | [1]; at 3.7 µM 1% | [1]; at 11.0 µM 6% | [1]; at 33.0 µM 14% | [2]; at 1.2 µM -2% | [2]; at 3.7 µM -2% | [2]; at 11.0 µM -3% | [2]; at 33.0 µM -2% | [2]; at 100.0 µM 18% | [3]; at 1.2 µM -8% | [3]; at 3.7 µM -2% | [3]; at 11.0 µM -3% | [3]; at 33.0 µM -6% | [3]; at 100.0 µM -2% | [4]; at 1.2 µM -5% | [4]; at 3.7 µM -8% | [4]; at 11.0 µM -4% | [4]; at 33.0 µM 13% | [4]; at 100.0 µM 64% | [5]; at 1.2 µM 1% | [5]; at 3.7 µM 4% | [5]; [17] -6% | [5]; at 11.0 µM 10% | [5]; at 33.0 µM 20% | [5]; [18] 34% | [5]; at 50.0 µM 38.5% | [6]; at 1.2 µM -5% | [6]; at 3.7 µM -4% | [6]; [17] -9% | [6]; at 11.0 µM -5% | [6]; at 33.0 µM 2% | [6]; [18] 41% | [6]; at 50.0 µM 30.9% | [7]; at 1.2 µM -1% | [7]; at 3.7 µM -1% | [7]; at 11.0 µM 6% | [7]; at 33.0 µM 19% | [8]; [17] -9% | [8]; [18] 42% | [8]; at 50.0 µM 38% | [9]; at 1.2 µM -4% | [9]; at 3.7 µM -2% | [9]; at 11.0 µM -12% | [9]; at 33.0 µM -10% | [10]; [17] 3% | [10]; [18] 6% | [10]; at 50.0 µM 20.4% | [11]; at 1.2 µM -3% | [11]; at 3.7 µM -6% | [11]; [17] -3% | [11]; at 11.0 µM -6% | [11]; at 33.0 µM 4% | [11]; [18] 67% | [11]; at 50.0 µM 34.2% | [11]; at 100.0 µM 58%
active: [1]; at 100.0 µM 75% | [5]; at 100.0 µM 88% | [6]; at 100.0 µM 73% | [7]; at 100.0 µM 93% | [9]; at 100.0 µM 80%
